Reference: PubChem BioAssay (NCATS)
Records with an inconclusive call do not appear. Where a call stands in place of a potency, no number is given. The source made the active and inactive calls. Calls come from the whole dose curve; as a rule, active = well fitted inhibition curve with a large enough effect; inconclusive = small, poorly fitted or top-dose-only effect; inactive = no such curve, though single readings can be large or run the other way.

Legend:
[1] = test system: Zika virus NS2B-NS3 protease (unlinked complex); test: Primary screen GU Rhodamine qHTS for Zika virus inhibitors: Unlinked NS2B-NS3 protease assay (AID 1347159); note: nearly all actives have a fitted effect of over 60% in size
Procedure, shortened: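 Noncovalent NS2B hydrophilic domain–NS3 protease domain complex (25 nM) preincubated 15 min at room temperature with compounds (up to 114 microM) in 10 mM Tris-HCl pH 8.0, 0.01% Tween 20; 1.5 microM Rhodamine110 substrate added, fluorescence change over 15 min fitted to Hill equation.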

[2] = test system: Zika virus NS2B-NS3 protease (linked construct); test: Primary screen NINDS Rhodamine qHTS for Zika virus inhibitors (AID 1347160); note: nearly all actives have a fitted effect of over 55% in size
Procedure, shortened: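 Purified linked NS2B-NS3 protease (NS2B hydrophilic domain joined to NS3 protease by flexible linker), 25 nM in 10 mM Tris-HCl pH 8.0, 0.01% Tween 20. Compounds titrated, 15 min preincubation at room temperature; 1.5 microM Rhodamine110 substrate, FITC fluorescence change over 15 min.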

| Structure (SMILES) | Potency [1] | Potency [2] |
| --- | --- | --- |
| COC(=O)C1=CO[C@@H](O[C@@H]2O[C@H](CO)[C@@H](O)[C@H](O)[C@H]2O)/C(=C\CO)[C@@H]1CC(=O)OCCc1ccc(O)cc1 | inactive | inactive |
| Cc1cn(C[C@H](N)C(=O)O)c(=O)n(Cc2ccsc2C(=O)O)c1=O | inactive | inactive |
| COC(=O)C1=COC(OC2OC(CO)C(O)C(O)C2O)C2C(C)CC(=O)C12O (stereo not drawn) | inactive | inactive |
| COCC1OC(n2cnc3c(=O)[nH]cnc32)C(O)C1O (stereo not drawn) | inactive | inactive |
| OC[C@H]1O[C@@H](Oc2cc(O)cc(-c3cc4ccc(O[C@@H]5O[C@H](CO)[C@@H](O)[C@H](O)[C@H]5O)cc4o3)c2)[C@H](O)[C@@H](O)[C@@H]1O | inactive | inactive |
| COCCCc1sc(-c2ccccc2)nc1C(=O)Nc1ccccc1-c1nc2cc(CN3CCCC3)cnc2s1 | inactive | inactive |
| C/C=C1/[C@H](O[C@@H]2O[C@H](CO)[C@@H](O)[C@H](O)[C@H]2O)OC=C2C(=O)O[C@@H]3C[C@@H](C(C)CO)[C@H](COC(=O)C[C@H]21)[C@H]3C (stereo partly drawn) | inactive | inactive |
| C=C[C@]1(C)C[C@@H](OC(=O)CSC2C[C@H]3CC[C@@H](C2)N3C)[C@]2(C)[C@H](C)CC[C@]3(CCC(=O)[C@H]32)[C@@H](C)[C@@H]1O (stereo partly drawn) | inactive | inactive |
| CC(C)C1C(OC(=O)/C=C/c2ccccc2)CC2(C)OC2CCC2(C)OC2C1O (stereo not drawn) | inactive | inactive |
| O=C(Cc1ccccc1)OC[C@H]1O[C@H](O[C@H]2O[C@H](CO)[C@@H](O)[C@H](O)[C@H]2O)[C@H](O)[C@@H](O)[C@@H]1O | inactive | inactive |
| CC1=C[C@H](O)[C@H]2C(C)(C)CCC[C@]2(C)[C@@]1(O)CO | inactive | inactive |
| CCCCNc1nc(N)c2[nH]c(=O)n(Cc3ccc(OCCN(C)C)nc3)c2n1 | inactive | inactive |
| COc1cc(C[C@@]2(O)CO[C@@H](c3ccc(O[C@@H]4O[C@H](CO)[C@@H](O)[C@H](O)[C@H]4O)c(OC)c3)[C@H]2CO)ccc1O | inactive | inactive |
| C=C1C(OC(C)=O)CCC2(C)CC3(O)OC(=O)C(C)=C3CC12 (stereo not drawn) | inactive | inactive |
| NC(N)=NCCC[C@H](NC(=O)c1sccc1NS(=O)(=O)c1cccc2nsnc12)C(=O)O | inactive | inactive |
| CC(NC(=O)[C@H](Cc1ccccc1)NC(=O)OCc1ccccc1)C(=O)CF (stereo partly drawn) | inactive | inactive |
| Cc1nc(-c2cccnc2)sc1C(=O)Nc1ccccc1-c1cn2c(CN3CCOCC3)csc2n1 | inactive | inactive |
| CC(C)(O)C(O)C(=O)OCc1ccc(O[C@@H]2O[C@H](CO)[C@@H](O)[C@H](O)[C@H]2O)cc1 (stereo partly drawn) | inactive | inactive |
| C=C(CCO[C@@H]1O[C@H](CO)[C@@H](O)[C@H](O)[C@H]1O)C(=O)O | inactive | inactive |
| O=C(NC1Cc2ccccc2N(C[C@@H](O)CO)C1=O)c1cc2cc(Cl)sc2[nH]1 (stereo partly drawn) | inactive | inactive |
| CC(O)C1NC(=O)C2CCCN2C1=O (stereo not drawn) | inactive | inactive |
| CC(=O)OC[C@]12[C@H](OC(C)=O)[C@H](OC(=O)c3ccccc3)[C@@H]3[C@@H](OC(C)=O)[C@]1(OC3(C)C)[C@H](C)C[C@H](OC(=O)c1ccccc1)[C@@H]2OC(=O)c1ccccc1 | inactive | inactive |
| COc1ccc(-c2ccn(CC[C@](C)(C(=O)NO)S(C)(=O)=O)c(=O)c2)c(F)c1 | inactive | inactive |
| O=C(c1c2ccccc2cc2ccccc12)N1CCC(N2CCC[C@@H](C(=O)N3CCOCC3)C2)CC1 | inactive | inactive |
| CCC12CCCN3CCc4c(n(c5ccccc45)C(O)C1)C32 (stereo not drawn) | inactive | inactive |
| CC1=C2CC(=O)C(C)CC/C=C(\C)CC2(O)OC1=O (stereo not drawn) | inactive | inactive |
| CC(=O)OC[C@]12[C@@H](OC(=O)c3ccoc3)C[C@@H]3[C@@H](OC(C)=O)[C@]1(OC3(C)C)[C@@](C)(O)C[C@H](OC(=O)c1ccoc1)[C@@H]2OC(=O)c1ccoc1 | inactive | inactive |
| C=C1CCc2occ(C)c2[C@H]2[C@H]1[C@@]13O[C@@]1(C[C@@H](C)[C@H]3OC(C)=O)[C@H]1O[C@@]21C | inactive | inactive |
| C[C@H]1[C@H](C)CC[C@]2(C(=O)OC3OC(CO)C(O)C(O)C3O)CC[C@]3(C(=O)O)C(=CCC4[C@@]5(C)CC[C@H](O[C@@H]6O[C@@H](C)[C@H](OC7OC(CO)C(O)C(O)C7O)[C@@H](O)[C@H]6O)C(C)(C)C5CC[C@]43C)[C@H]12 (stereo partly drawn) | inactive | inactive |
